Drawing on PubChem BioAssay (Tox21), this text covers Potency for 14 compounds.

The structures appear in SMILES notation. “And” between values parts separate entries of the source, which are not always exact repeats. Equal entries are not always repeated. Records with an inconclusive call do not appear. More than one record can exist for a structure, and the calls need not agree. The source made the active and inactive calls. Unless noted, the call rests on the fitted dose curve; in most records, active means well fitted curve in the direction sought with a large enough effect in the repeat runs; inconclusive means weak or mixed curves; inactive means no such curve, though single readings can be large; an effect the other way counts as inactive or inconclusive.

Experiment [1] is described as follows: qHTS assay to identify small molecule antagonists of the thyroid receptor (TR) signaling pathway - cell viability counter screen (AID 743064). Further: nearly all actives have a fitted effect of over 50% in size. Further: potency means the concentration at half of the fitted maximal effect. A digest of the protocol: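 Compounds were tested on GH3.TRE-Luc cells in the presence of T3 at 1 nM final. Following 23.5 h at 37 °C, cell viability was quantified by CellTiter-Fluor.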
(Quantitative high-throughput screening tests each substance at several concentrations.)

Experiment [2] is described as follows: qHTS assay to identify small molecule antagonists of the thyroid receptor (TR) signaling pathway (AID 743065). Further: nearly all actives have a fitted effect of over 55% in size. Further: potency means the concentration at half of the fitted maximal effect. A digest of the protocol: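 Antagonism measured as loss of luciferase signal in GH3 cells stably carrying a TRE-luciferase reporter, co-treated with compound and T3 (1 nM final) for 23.5 h at 37 C. Viability was read in the same well by CellTiter-Fluor.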

In experiment [3] the test system is thyroid hormone receptor (rat, GH3 cells). The experiment is described as follows: qHTS assay to identify small molecule agonists of the thyroid receptor (TR) signaling pathway (AID 743066; calls by dose curve; further: potency means the concentration at half of the fitted maximal effect).
Experiment [4] is described as follows: qHTS assay to identify small molecule antagonists of the estrogen receptor alpha (ER-alpha) signaling pathway - cell viability counter screen (AID 743074; calls by dose curve;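 further: HEK293 cells carrying ER-alpha-UAS-bla reporter stimulated with 17beta-estradiol; nearly all actives have a fitted effect of over 45% in size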; further: potency means the concentration at half of the fitted maximal effect).
The nature of experiment [5]: qHTS assay to identify small molecule antagonists of the estrogen receptor alpha (ER-alpha) signaling pathway using the BG1 cell line - cell viability counter screen (AID 743081).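 Further: compound given together with 17beta-estradiol as the ER stimulus; series mostly up to about 70 µM; nearly all actives have a fitted effect of over 45% in size.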
Another experiment deals with Aromatase (Homo sapiens) (UniProt P11511). The experiment is described as follows: qHTS assay to identify aromatase inhibitors (AID 743083). Further: nearly all actives have a fitted effect of over 55% in size. Further: potency means the concentration at half of the fitted maximal effect.
Aromatase (Homo sapiens), sequence (P11511 whole entry, looked up): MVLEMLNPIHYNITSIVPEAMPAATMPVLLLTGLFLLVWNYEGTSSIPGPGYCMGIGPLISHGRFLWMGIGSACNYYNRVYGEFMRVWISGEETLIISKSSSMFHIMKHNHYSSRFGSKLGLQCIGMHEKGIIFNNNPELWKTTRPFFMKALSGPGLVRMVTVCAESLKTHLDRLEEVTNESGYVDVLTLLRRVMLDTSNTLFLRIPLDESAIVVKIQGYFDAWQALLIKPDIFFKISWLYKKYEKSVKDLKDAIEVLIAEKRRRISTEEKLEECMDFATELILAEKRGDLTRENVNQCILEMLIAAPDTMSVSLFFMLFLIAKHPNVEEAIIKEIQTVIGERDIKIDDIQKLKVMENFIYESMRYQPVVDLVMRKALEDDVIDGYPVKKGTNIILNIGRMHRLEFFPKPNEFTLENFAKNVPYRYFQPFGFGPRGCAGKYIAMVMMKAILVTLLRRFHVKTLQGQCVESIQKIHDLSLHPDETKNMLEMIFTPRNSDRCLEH
The nature of experiment [6]: qHTS assay to identify aromatase inhibitors - cell viability counter screen (AID 743084).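 Further: cells stimulated with testosterone during compound exposure; nearly all actives have a fitted effect of over 55% in size.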 Further: potency means the concentration at half of the fitted maximal effect.
In experiment [7] the target is Aryl hydrocarbon receptor (Homo sapiens) (UniProt P35869). Kind of experiment: qHTS assay to identify small molecule that activate the aryl hydrocarbon receptor (AhR) signaling pathway (AID 743085). Further: nearly all actives have a fitted effect of over 15% in size. Further: potency means the concentration at half of the fitted maximal effect.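 On activation: HG2L7.5c1 human HepG2 liver cells with stably integrated DRE-driven firefly reporter; series mostly up to about 70 µM.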 A digest of the protocol:
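24 h compound exposure, 37C, HepG2-derived HG2L7.5c1 cells with DRE-responsive luciferase. Readouts: fluorescence viability, then luminescence at room temperature after 30 min.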

Experiment [8] can be described thus: qHTS assay to identify small molecule that activate the aryl hydrocarbon receptor (AhR) signaling pathway - cell viability counter screen (AID 743086). Further: nearly all actives have a fitted effect of over 45% in size. Further: potency means the concentration at half of the fitted maximal effect. A digest of the protocol: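 Cytotoxicity counter screen: CellTiter-Fluor signal (30 min, 37 C) in 4000 HepG2 cells/well carrying the DRE-luciferase reporter, following 24 h compound exposure at 37 C.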
Experiment [9] deals with Peroxisome proliferator-activated receptor gamma (Homo sapiens) (UniProt P37231). The experiment is described as follows: qHTS assay to identify small molecule agonists of the peroxisome proliferator-activated receptor gamma (PPARg) signaling pathway (AID 743094; active means well fitted activation curve with a large enough effect in the signal ratio in the repeat runs, not every such curve was filed as active; the % refers to the signal ratio). In outline:
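GeneBLAzer PPARg UAS-bla HEK293H cells carrying a stably integrated beta-lactamase reporter were pre-incubated 5 h at 37C, then exposed to compounds in DMSO for 17 h at 37C; LiveBLAzer B/G FRET substrate was added for 1 h at room temperature and fluorescence read.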

Experiment [10] can be described thus: qHTS assay for small molecule agonists of the antioxidant response element (ARE) signaling pathway (AID 743202; active means well fitted activation curve with a large enough effect in the signal ratio in the repeat runs, not every such curve was filed as active; the % refers to the signal ratio; further: potency means the concentration at half of the fitted maximal effect). A digest of the protocol:
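An ARE-responsive beta-lactamase gene stably integrated in HepG2 cells serves as reporter. After 5 h plating and 16 h compound incubation at 37 C, fluorescence of the B/G FRET substrate was measured.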

Experiment [11] can be described thus: qHTS assay for small molecule agonists of the antioxidant response element (ARE) signaling pathway - cell viability counter screen (AID 743203; calls by dose curve; further: nearly all actives have a fitted effect of over 55% in size; further: potency means the concentration at half of the fitted maximal effect). A digest of the protocol:
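CellSensor ARE-bla HepG2 cells, 2,000 per well, rested 5 hrs at 37C/5% CO2, then exposed to compound in DMSO for 16 hrs; viability read as CellTiter-Glo luminescence after 30 min at room temperature, in the reporter wells.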

The nature of experiment [12]: qHTS assay for small molecule activators of the heat shock response signaling pathway - cell viability counter screen (AID 743209). Further: nearly all actives have a fitted effect of over 50% in size. In outline: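 CellSensor HSE-bla HeLa cells, plated overnight at 37 C/5% CO2, were exposed to compounds in DMSO for 5 h at 37 C. Viability was then read in the same wells by CellTiter-Glo luminescence after 30 min at room temperature.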

A short description of experiment [13]: qHTS assay for small molecule activators of the heat shock response signaling pathway (AID 743210; active means well fitted activation curve with a large enough effect in the signal ratio in the repeat runs, with a control signal flat, not every such curve was filed as active; the % refers to the signal ratio;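 further: HeLa cells with beta-lactamase reporter driven by heat shock elements; series mostly up to about 63 µM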). In outline:
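In HSE-bla HeLa cells, 5 h compound incubation (37 C) precedes addition of LiveBLAzer B/G substrate; after 2.5 h at room temperature, fluorescence intensity indicates reporter induction.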

Experiment [14] addresses Peroxisome proliferator-activated receptor gamma (Homo sapiens) (UniProt P37231). Kind of experiment: qHTS assay to identify small molecule antagonists of the peroxisome proliferator-activated receptor gamma (PPARg) signaling pathway (AID 743191; calls by dose curve; further: series mostly up to about 63 µM; nearly all actives have a fitted effect of over 30% in size). A digest of the protocol:
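Beta-lactamase reporter under UAS control in HEK293H PPARg-bla cells; compound treatment 17 h at 37C. Read-out: fluorescence intensity after 1 h room-temperature incubation with LiveBLAzer B/G FRET substrate.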

A short description of experiment [15]: qHTS assay to identify small molecule antagonists of the peroxisome proliferator-activated receptor gamma (PPARg) signaling pathway - cell viability counter screen (AID 743194). Further: nearly all actives have a fitted effect of over 55% in size. Further: potency means the concentration at half of the fitted maximal effect. The note with it: Potency: co-treated with 50 nM rosiglitazone. In outline:
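Viability was measured as CellTiter-Glo luminescence in GeneBLAzer PPARg UAS-bla HEK293H cells. These cells had been exposed 17 h at 37 C to compounds together with rosiglitazone at 50 nM final, with the beta-lactamase readout taken in the same wells.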

Experiment [16] concerns the target Estrogen receptor (Homo sapiens) (UniProt P03372). The experiment is described as follows: qHTS assay to identify small molecule agonists of the estrogen receptor alpha (ER-alpha) signaling pathway (AID 743075; calls by dose curve;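 further: HEK293 GripTite cells with ER-alpha and UAS-driven beta-lactamase reporter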).
For experiment [17] the target is unchanged. The experiment is described as follows: qHTS assay to identify small molecule agonists of the estrogen receptor alpha (ER-alpha) signaling pathway using the BG1 cell line (AID 743079). Further: potency means the concentration at half of the fitted maximal effect; nearly all actives have a fitted effect of over 20% in size.

Peroxisome proliferator-activated receptor gamma (Homo sapiens), sequence (P37231 whole entry, looked up): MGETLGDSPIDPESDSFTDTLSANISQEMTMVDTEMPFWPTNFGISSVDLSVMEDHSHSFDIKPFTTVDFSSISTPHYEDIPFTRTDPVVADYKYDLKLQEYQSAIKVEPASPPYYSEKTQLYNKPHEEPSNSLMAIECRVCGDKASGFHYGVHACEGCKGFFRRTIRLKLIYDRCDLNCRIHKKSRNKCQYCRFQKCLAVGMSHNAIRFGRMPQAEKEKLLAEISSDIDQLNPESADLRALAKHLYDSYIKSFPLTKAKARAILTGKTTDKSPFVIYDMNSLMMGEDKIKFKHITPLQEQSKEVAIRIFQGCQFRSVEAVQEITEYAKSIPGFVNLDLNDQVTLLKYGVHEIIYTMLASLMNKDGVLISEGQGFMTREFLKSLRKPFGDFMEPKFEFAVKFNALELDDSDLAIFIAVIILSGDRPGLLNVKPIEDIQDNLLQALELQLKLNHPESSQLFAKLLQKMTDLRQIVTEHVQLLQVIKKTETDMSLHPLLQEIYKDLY
Estrogen receptor (Homo sapiens), sequence (P03372 whole entry, looked up): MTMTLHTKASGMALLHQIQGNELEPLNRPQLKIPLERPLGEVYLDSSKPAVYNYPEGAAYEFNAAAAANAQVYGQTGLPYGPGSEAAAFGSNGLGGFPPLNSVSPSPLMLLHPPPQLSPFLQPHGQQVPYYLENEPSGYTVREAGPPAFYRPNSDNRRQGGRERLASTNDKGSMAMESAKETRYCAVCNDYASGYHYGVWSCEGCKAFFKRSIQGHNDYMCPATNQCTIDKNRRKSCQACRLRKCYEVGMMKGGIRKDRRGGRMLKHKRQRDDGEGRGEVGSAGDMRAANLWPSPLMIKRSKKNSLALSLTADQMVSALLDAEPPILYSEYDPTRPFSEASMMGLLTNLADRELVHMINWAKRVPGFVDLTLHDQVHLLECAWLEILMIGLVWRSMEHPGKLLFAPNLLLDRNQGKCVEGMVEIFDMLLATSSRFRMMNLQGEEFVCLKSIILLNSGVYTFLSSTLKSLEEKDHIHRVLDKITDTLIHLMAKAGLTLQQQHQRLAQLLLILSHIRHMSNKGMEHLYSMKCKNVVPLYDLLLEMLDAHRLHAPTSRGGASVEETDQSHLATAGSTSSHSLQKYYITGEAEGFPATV
Aryl hydrocarbon receptor (Homo sapiens), sequence (P35869 whole entry, looked up): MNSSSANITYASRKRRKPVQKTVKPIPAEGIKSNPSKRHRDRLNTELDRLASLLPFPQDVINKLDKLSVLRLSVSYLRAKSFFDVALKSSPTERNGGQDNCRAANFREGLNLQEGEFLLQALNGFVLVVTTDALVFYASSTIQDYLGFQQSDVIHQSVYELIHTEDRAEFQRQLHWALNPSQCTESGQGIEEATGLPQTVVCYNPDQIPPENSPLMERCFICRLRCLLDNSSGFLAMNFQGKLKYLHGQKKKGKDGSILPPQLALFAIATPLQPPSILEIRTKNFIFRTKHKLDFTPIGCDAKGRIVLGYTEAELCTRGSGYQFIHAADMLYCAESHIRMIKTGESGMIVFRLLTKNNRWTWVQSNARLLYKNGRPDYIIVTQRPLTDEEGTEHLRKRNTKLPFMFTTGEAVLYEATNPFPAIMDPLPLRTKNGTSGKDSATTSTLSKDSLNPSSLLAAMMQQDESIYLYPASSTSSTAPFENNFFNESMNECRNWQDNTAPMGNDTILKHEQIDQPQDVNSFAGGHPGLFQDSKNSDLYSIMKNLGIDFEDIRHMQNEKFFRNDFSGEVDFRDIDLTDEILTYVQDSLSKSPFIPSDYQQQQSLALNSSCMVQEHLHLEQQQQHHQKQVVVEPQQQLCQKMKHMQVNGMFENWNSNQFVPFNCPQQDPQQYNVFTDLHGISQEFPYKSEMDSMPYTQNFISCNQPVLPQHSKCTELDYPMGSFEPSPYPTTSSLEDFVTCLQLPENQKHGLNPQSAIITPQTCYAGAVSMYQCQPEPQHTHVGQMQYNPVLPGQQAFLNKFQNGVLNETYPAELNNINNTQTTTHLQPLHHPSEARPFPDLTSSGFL

With `C=CCSSCC=C`, the Potency entry (in experiment [1]; in [2]; in [3]; in experiment [4]; in experiment [5]; with Aromatase (Homo sapiens)) was “inactive” each time. For the same compound, the Potency entry in experiment [6], in experiment [7], in experiment [8], in experiment [9], in experiment [10] and in experiment [11] was “inactive” each time. Further, the Potency result in experiment [12] and in experiment [13] was “inactive” each time.
In the case of `COc1ccccc1N1CCNCC1`, the Potency entry (in [1]; in experiment [2]; in experiment [3]; in experiment [4]; in experiment [5]; with Aromatase (Homo sapiens)) was “inactive” each time. In addition, the Potency result in experiment [6], in experiment [8], in experiment [9], in experiment [14], in experiment [15] and in experiment [10] was “inactive” in each case. Besides, the Potency entry in experiment [11] and in [13] was “inactive” throughout.
On to `Cc1ccccc1`, for which the Potency result (in experiment [1]; in experiment [2]; in experiment [3]; in experiment [4]; in experiment [5]; with Aromatase (Homo sapiens)) was “inactive” each time. Further, the Potency entry in [6], in experiment [7], in experiment [8], in [9], in experiment [15] and in experiment [10] was “inactive” in each case. Moreover, the Potency result in [11], in experiment [12] and in experiment [13] was “inactive” throughout.
As for `CCCCOC(=O)CCC(=O)OCCCC`, the Potency result (in [1]; in experiment [2]; in experiment [3]; in experiment [4]; in experiment [5]; in the experiment with Aromatase (Homo sapiens)) was “inactive” in each case. In addition, the Potency result in experiment [6], in experiment [7], in experiment [8], in experiment [9], in experiment [14] and in [15] was “inactive” each time. For the same compound, the Potency result in [10], in experiment [11] and in experiment [13] was “inactive” each time.
For `Nc1cc(Cl)cc(C(=O)O)c1Cl`, the Potency entry (in experiment [1]; in experiment [2]; in experiment [3]; in experiment [4]; in experiment [5]; with Aromatase (Homo sapiens)) was “inactive” throughout. The Potency result in experiment [6], in experiment [7], in experiment [8], in [9], in experiment [15] and in [10] was “inactive” in each case. Moreover, the Potency result in [11], in experiment [12] and in experiment [13] was “inactive” in each case.
Turning to `NNCCO`, the Potency result in [1], in experiment [2], in [3], in experiment [4], in [16] and in experiment [5] was “inactive” each time. The Potency result (with Aromatase (Homo sapiens); in experiment [6]; in experiment [7]; in experiment [8]; in [15]; in experiment [10]) was “inactive” throughout. Also, the Potency result in experiment [11], in experiment [12] and in experiment [13] was “inactive” each time.
Take `CCCCCCCCCCCC[N+](C)(C)CCOc1ccccc1`: the Potency was 13.3 µM (active) and 9.69 µM (active) in [1]; 10.6 µM (active) and 9.69 µM (active) in [2]; 19 µM (active) and 17.4 µM (active) in [4]; 21.1 µM (active) and 19.3 µM (active) in the experiment with Aromatase (Homo sapiens); 26.6 µM (active) and 27.3 µM (active) in [6]; 68.6 µM (active) in experiment [8]. The Potency in experiment [15] was 21.9 µM (active) and 13.3 µM (active); in [11] it was 30.6 µM (active) and 29.8 µM (active). In addition, the Potency result in experiment [3], in experiment [16], in experiment [5] and in experiment [7] was “inactive” in each case.
With `OC[P+](CO)(CO)CO`, the Potency result (in experiment [1]; in experiment [2]; in [3]; in experiment [4]; in experiment [5]; with Aromatase (Homo sapiens)) was “inactive” each time. Further, the Potency result in experiment [8], in experiment [9], in [15], in experiment [11], in experiment [12] and in [13] was “inactive” in each case. The Potency in experiment [6] is 61.8 µM (active) and inactive; in experiment [10], 12.3 µM (active) and 8.63 µM (active).
Regarding `CC[N+]1(C)CCCC(OC(=O)C(O)(c2ccccc2)c2ccccc2)C1` (stereo not given), the Potency entry (in experiment [1]; in [2]; in experiment [3]; in experiment [4]; in experiment [5]; with Aromatase (Homo sapiens)) was “inactive” in each case. The Potency entry in experiment [6], in experiment [7], in [8], in [15], in experiment [10] and in experiment [11] was “inactive” each time. In addition, the Potency result in [12] and in [13] was “inactive” in each case.
For `CC(=O)OC(c1ccccc1)C(Cl)(Cl)Cl` (stereo not given), the Potency result in experiment [1], in experiment [2], in [3], in experiment [4], in experiment [16] and in experiment [5] was “inactive” throughout. Further, the Potency result in [6], in experiment [8], in experiment [15], in [10], in [11] and in [12] was “inactive” each time. Besides, the Potency entry in experiment [13] was “inactive”.
Regarding `O=C(NCNC(=O)NC1C(=O)NC(=O)N1CO)NC1C(=O)NC(=O)N1CO` (stereo not given), the Potency result (in experiment [1]; in [2]; in experiment [3]; in [4]; in experiment [5]; with Aromatase (Homo sapiens)) was “inactive” each time. Besides, the Potency result in [6], in experiment [7], in experiment [8], in experiment [9], in experiment [14] and in experiment [15] was “inactive” each time. Further, the Potency entry in [10], in experiment [11], in experiment [12] and in [13] was “inactive” in each case.
For `CN(C)c1ccc(N=O)cc1`, the Potency in experiment [1] is 3.87 µM (active) and 9.69 µM (active); in experiment [2] it was 5.46 µM (active) and 12.2 µM (active); in experiment [3], 13.7 µM (active); in experiment [17] it was 12.2 µM (active); with Aromatase (Homo sapiens) it was 9.72 µM (active) and 21.7 µM (active); in [6], 6.13 µM (active) and 15.4 µM (active). For the same compound, the Potency in experiment [7] was 21.8 µM (active) and 21.7 µM (active); in [8], 61.3 µM (active) and 68.6 µM (active); in [15], 49.1 µM (active) and 34.7 µM (active); in [11] it was “inactive and 54.5 µM (active)”. Besides, the Potency result in experiment [4] and in experiment [16] was “inactive” throughout.
As to `N#CC1(N=NC2(C#N)CCCCC2)CCCCC1`, the Potency result (in experiment [1]; in experiment [2]; in experiment [3]; in [4]; in experiment [5]; in the experiment with Aromatase (Homo sapiens)) was “inactive” throughout. For the same compound, the Potency result in experiment [6], in experiment [7], in experiment [8], in experiment [9], in [14] and in experiment [15] was “inactive” in each case. Moreover, the Potency result in experiment [11], in experiment [12] and in experiment [13] was “inactive” in each case.
In the case of `C[Si](Cn1cncn1)(c1ccc(F)cc1)c1ccc(F)cc1`, the Potency was 63.1 µM (active) in [1]; 28.2 µM (active) and 54.5 µM (active) in experiment [2]; 316 nM (active) and 545 nM (active) in the experiment with Aromatase (Homo sapiens); 63.1 µM (active) and inactive in [6]; 28.2 µM (active) in experiment [8]. Further, the Potency entry in [3], in [4], in experiment [5], in experiment [7], in [9] and in [14] was “inactive” in each case. The Potency result in experiment [15], in [10], in [11], in experiment [12] and in [13] was “inactive” in each case.
